Data: PubChem BioAssay (EPA / NIEHS)
“And” between values parts separate entries of the source, which are not always exact repeats. Equal values may be shown once. Inconclusive results are not listed. The source made the active and inactive calls. Rule for the calls, unless noted: active = hit-call score of the fitted dose curve at least 0.9, where 1 is the maximum; inconclusive = response in the unintended direction; inactive = score below 0.9.

What was measured:
[1] = ATG_XTT_Cytotoxicity: Cytotoxicity Assessment in the Attagene TRANS-FACTORIAL HepG2 Assay (AID 2283584)
How it was run: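 Cells: human HepG2, transiently transfected with MRTU reporter constructs. Exposure 24 h. Readout: XTT, cell number. Baseline/neg ctrl DMSO; loss-of-signal scored.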

[2] = TOX21_p53_BLA_p2_viability: Viability Assessment in the Tox21 HCT-116 p53 Agonism Beta-lactamase Assay, Phase 2 (AID 2283591);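 note: compound exposure lasted 16 h at 37 °C; actives lower the ATP signal meaning cytotoxicity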
How it was run: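 Cytotoxicity readout: CellTiter-Glo ATP luminescence, 30 min at room temperature, after the beta-lactamase read. Cells were HCT116 exposed 16 h at 37C to compounds pin-transferred at 217-fold dilution from DMSO stocks.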

[3] = biological target: Cellular tumor antigen p53 (Homo sapiens) (UniProt P04637); assay: TOX21_p53_BLA_p2_ratio: Tox21 HCT-116 p53 Agonism Beta-lactamase Assay, Ratio, Phase 2 (AID 2283592)
Sequence of Cellular tumor antigen p53 (Homo sapiens) (P04637 whole entry, looked up): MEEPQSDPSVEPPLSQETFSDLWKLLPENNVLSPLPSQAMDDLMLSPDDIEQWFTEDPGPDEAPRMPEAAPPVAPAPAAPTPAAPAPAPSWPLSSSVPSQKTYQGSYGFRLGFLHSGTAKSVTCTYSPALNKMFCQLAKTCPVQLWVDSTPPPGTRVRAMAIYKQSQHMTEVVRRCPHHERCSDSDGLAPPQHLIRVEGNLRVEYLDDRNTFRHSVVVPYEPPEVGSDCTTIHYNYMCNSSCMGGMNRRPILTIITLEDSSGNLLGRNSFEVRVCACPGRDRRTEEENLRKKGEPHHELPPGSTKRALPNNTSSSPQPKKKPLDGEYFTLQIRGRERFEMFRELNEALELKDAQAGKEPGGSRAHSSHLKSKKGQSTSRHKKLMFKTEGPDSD
How it was run: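 HCT116 p53-bla; 4000 cells/well; 5 h pre-incubation; cpd in DMSO, 217-fold dilution; 16 h 37C/5% CO2; CCF4-AM 2 h RT; Ex 405, Em 460/530 ratio; DMSO = baseline; positive fitting direction.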

[4] = TOX21_p53_BLA_p4_viability: Viability Assessment in the Tox21 HCT-116 p53 Agonism Beta-lactamase Assay, Phase 4 (AID 2283597);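 note: hits lower the luminescence signal meaning cytotoxicity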
How it was run: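 Cells plated, 5 h pre-incubation; DMSO compounds pinned (217-fold dilution); 16 h, 37C/5% CO2; CCF4-AM 2 h RT; CellTiter-Glo 30 min RT; luminescence read.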

[5] = biological target: Cellular tumor antigen p53 (Homo sapiens) (UniProt P04637); assay: TOX21_p53_BLA_p5_ratio: Tox21 HCT-116 p53 Agonism Beta-lactamase Assay, Ratio, Phase 5 (AID 2283599)
How it was run: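 Beta-lactamase reporter ratio (blue 460 nm over green 530 nm, 405 nm excitation) after 2 h CCF4-AM loading, in HCT-116 cells exposed 16 h at 37 C to compounds pinned at 217-fold dilution. Increases relative to DMSO baseline scored.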

[6] = TOX21_p53_BLA_p5_viability: Viability Assessment in the Tox21 HCT-116 p53 Agonism Beta-lactamase Assay, Phase 5 (AID 2283600)
How it was run: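 4000 cells/well; 5 h pre-incubation; DMSO compounds pin-transferred, 217-fold dilution; 16 h, 37C/5% CO2; CCF4-AM 2 h RT; CellTiter-Glo 30 min RT; luminescence.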

[7] = system: zebrafish Androgen Receptor (AR), gene 100005148; assay: ATG_zfAR_XSP1: Attagene TRANS-FACTORIAL Multi-Species (XSP1) HepG2 Assay for zebrafish Androgen Receptor (AR) (AID 2283771)
How it was run: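 HepG2 cells were transiently transfected with a zebrafish AR-GAL4 reporter system and partially stimulated with 3 nM 6-alpha-fluorotestosterone. Reporter mRNA was measured after 24 h dosing by RT-PCR with capillary electrophoresis, and gain-of-signal was fitted relative to DMSO.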

[8] = biological target: zebrafish Estrogen Receptor (ESR1), esr1 (gene 259252) (UniProt P57717); assay: ATG_zfER1_XSP1: Attagene TRANS-FACTORIAL Multi-Species (XSP1) HepG2 Assay for zebrafish Estrogen Receptor (ESR1) (AID 2283772)
Sequence of zebrafish Estrogen Receptor (ESR1), esr1 (gene 259252) (P57717 whole entry, looked up, the tested form may be a part): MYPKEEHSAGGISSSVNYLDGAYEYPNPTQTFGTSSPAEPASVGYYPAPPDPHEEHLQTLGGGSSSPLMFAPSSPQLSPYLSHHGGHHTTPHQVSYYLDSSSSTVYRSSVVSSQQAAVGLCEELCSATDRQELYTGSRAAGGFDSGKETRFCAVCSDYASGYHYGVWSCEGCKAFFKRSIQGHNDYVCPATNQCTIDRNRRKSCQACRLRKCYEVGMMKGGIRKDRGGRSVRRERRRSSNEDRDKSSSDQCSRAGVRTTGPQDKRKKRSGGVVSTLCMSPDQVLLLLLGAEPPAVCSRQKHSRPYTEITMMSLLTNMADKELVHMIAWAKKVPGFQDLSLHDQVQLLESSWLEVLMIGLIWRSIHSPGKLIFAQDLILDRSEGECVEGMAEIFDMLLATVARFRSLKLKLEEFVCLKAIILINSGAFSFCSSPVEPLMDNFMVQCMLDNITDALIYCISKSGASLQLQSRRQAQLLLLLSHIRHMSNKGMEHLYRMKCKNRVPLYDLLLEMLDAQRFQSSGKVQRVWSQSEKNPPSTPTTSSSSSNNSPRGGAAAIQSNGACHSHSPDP
How it was run: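 Transfect HepG2 with GAL4-UAS multi-reporter constructs; treat 24 h (medium carries 3 nM 6-alpha-fluorotestosterone); extract RNA, reverse-transcribe, PCR-amplify, FAM-label, digest with HpaI; resolve by capillary electrophoresis and compare against DMSO baseline.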

[9] = biological target: Cellular tumor antigen p53 (Homo sapiens) (UniProt P04637); assay: TOX21_p53_BLA_p4_ratio: Tox21 HCT-116 p53 Agonism Beta-lactamase Assay, Ratio, Phase 4 (AID 2283601)
How it was run: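 Signal is the blue/green (460nm/530nm) ratio of cleaved versus uncleaved CCF4-AM substrate, read after 2 h substrate loading. Cells were HCT116 carrying the p53-responsive beta-lactamase reporter, dosed 16 h at 37C, 5% CO2; CellTiter-Glo measured in parallel.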

[10] = CEETOX_H295R_MTT_cell_viability: Viability Assessment in the CeeTox HT-H295R MTT Assay (AID 2283718; active = hit-call score of the fitted dose curve at least 0.9, where 1 is the maximum; inactive = score below 0.9)
How it was run: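 MTT reduction (0.5 mg/ml, 4 h at 37 C; absorbance at 570 and 650 nm) gave viability as background-corrected percent change versus controls. H295R cells had 48 h forskolin (10 uM) prestimulation, then 48 h chemical exposure at 0.1% DMSO.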

[11] = system: Thyroperoxidase (TPO), gene 54314; assay: CCTE_Simmons_AUR_rTPO: CCTE's Amplex UltraRed Assay for Thyroperoxidase (TPO) Inhibition, Simmons Lab (AID 2283662);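 note: potency for loss of signal meaning inhibition of peroxidase activity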
How it was run: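 Endpoint is decreased Amplex UltraRed fluorescence after a 30-min, 37C reaction of rat thyroid microsomes with 300 uM H2O2. Eight test concentrations (5 nM–87.5 uM final) in 0.5% DMSO, three biological replicates each.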

[12] = CCTE_Simmons_CellTiterGLO_HEK293T: Viability Assessment in CCTE's Assays for Thyroperoxidase (TPO) Inhibition, Simmons Lab (AID 2283665);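 note: cells exposed to compound for 24 h before readout; actives reduce ATP signal below DMSO vehicle meaning cytotoxicity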
How it was run: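 HEK293T cells in DMEM with 1% FBS were dosed with 8 concentrations (5 nM–87.5 uM final, 0.5% DMSO) for 24 hr at 37C; ATP content was read by CellTiter-Glo luminescence, loss-of-signal versus DMSO, three biological replicates.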

[13] = biological target: Luciferin 4-monooxygenase (Photinus pyralis) (UniProt P08659); assay: CCTE_Simmons_QuantiLum_inhib_2: CCTE's Firefly Luciferase Inhibition Assay, Simmons Lab (AID 2283767);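 note: potency for inhibitors that lower luciferase luminescence relative to DMSO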
Sequence of Luciferin 4-monooxygenase (Photinus pyralis) (P08659 whole entry, looked up): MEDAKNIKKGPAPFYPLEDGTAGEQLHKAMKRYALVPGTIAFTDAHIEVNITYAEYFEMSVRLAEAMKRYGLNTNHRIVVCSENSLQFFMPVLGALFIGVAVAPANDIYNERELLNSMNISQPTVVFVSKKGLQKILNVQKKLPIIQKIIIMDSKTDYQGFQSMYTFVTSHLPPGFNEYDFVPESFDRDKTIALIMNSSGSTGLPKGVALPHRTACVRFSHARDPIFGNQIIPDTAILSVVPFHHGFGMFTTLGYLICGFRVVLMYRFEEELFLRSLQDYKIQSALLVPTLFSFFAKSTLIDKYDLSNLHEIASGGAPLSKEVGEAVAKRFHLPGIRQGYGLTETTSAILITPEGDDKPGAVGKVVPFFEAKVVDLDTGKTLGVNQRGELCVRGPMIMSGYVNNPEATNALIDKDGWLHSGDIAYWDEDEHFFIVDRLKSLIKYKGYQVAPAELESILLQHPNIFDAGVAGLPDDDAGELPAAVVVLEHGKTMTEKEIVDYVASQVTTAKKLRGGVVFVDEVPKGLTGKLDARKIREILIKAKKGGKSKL
How it was run: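 Recombinant firefly luciferase (5 ng/well, 200 mM potassium phosphate with 1 mg/ml BSA) was exposed to 8 concentrations from 5 nM to 87.5 uM (final, 0.5% DMSO) for 30 min at 37C in the dark. Loss of luminescence versus DMSO was read after injecting D-luciferin/ATP-analogue reagent.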

Measured: AC50

C(=C(c1ccccc1)c1ccccc1)c1ccccc1
inactive: [1] | [2] | [3] | [4] | [5] | [6] | [7]
active: [8] 0.272 µM

CN(C)Cc1ccccc1O
inactive: [1] | [2] | [3] | [4] | [5] | [6] | [9]

Cc1ccc(S(=O)(=O)NCl)cc1
inactive: [1] | [2] | [3] | [4] | [5] | [6] | [9]

CCCCCCOC(=O)c1ccccc1
inactive: [1] | [2] | [3] | [4] | [5] | [6] | [9]

COC(=O)C1CCC(C(=O)OC)CC1 (stereo not given)
inactive: [1] | [3] | [4] | [5] | [6] | [9] | [10]

O=C(C=Cc1ccccc1)OCC=Cc1ccccc1
inactive: [1] | [2] | [3] | [6] | [9]

CC(CCl)OP(=O)(OC(C)CCl)OC(C)CCl (stereo not given)
inactive: [1] | [2] | [4] | [6] | [9]

CCC(=O)OCCc1ccccc1
inactive: [3] | [5] | [6] | [9]

Cc1cc(C)cc(O)c1
inactive: [1] | [2] | [3] | [5] | [9]

CC(C)OC(=O)c1ccccc1C(=O)OC(C)C
inactive: [1] | [10]

Oc1ccc(Nc2ccccc2)cc1
inactive: [3] | [5] | [9]

CCCCCCOC(=O)c1ccccc1O
inactive: [1] | [3] | [4] | [5] | [6]

O=S(=O)(O)c1ccc2ccccc2c1
inactive: [1] | [2] | [3] | [4] | [5] | [6] | [9]

CCc1ccc(C(c2ccc(CC)cc2)C(Cl)Cl)cc1
inactive: [2] | [3] | [4] | [5] | [6] | [9]

CC/C=C\CCOC(=O)c1ccccc1
inactive: [1] | [3] | [4] | [5] | [9]

CCCCNc1ccccc1
inactive: [1] | [2] | [3] | [4] | [5] | [9]

CCN(Cc1cccc(S(=O)(=O)O)c1)c1ccc(C(=C2C=CC(=[N+](CC)Cc3cccc(S(=O)(=O)O)c3)C=C2)c2ccc(O)cc2S(=O)(=O)[O-])cc1
active: [11] 19.1 µM | [12] 7.74 µM | [13] 3.86 µM
inactive: [1]

FC(F)(F)C(F)(F)C(F)(F)C(F)(F)CCI
inactive: [5] | [6] | [9]

O=C(OCCOCCOCCOC(=O)c1ccccc1)c1ccccc1
inactive: [1] | [2] | [3] | [6] | [9]
active: [5] 82.1 µM

CCN(CC)c1ccc2c(C)cc(=O)oc2c1
inactive: [1] | [2] | [4] | [6]
active: [3] 36.8 µM and 44.9 µM | [5] 38.6 µM and 31.6 µM | [9] 41.6 µM and 36 µM

Nc1cc(Cl)c(N)c(Cl)c1
inactive: [1] | [2] | [3] | [4] | [9]

CC/C=C\CCOC(C)=O
inactive: [1] | [2] | [5] | [9]

Nc1ccc(S(=O)(=O)Nc2nccs2)cc1
inactive: [3] | [5] | [6] | [9]

OC[C@@H](O)[C@@H](O)[C@H](O)[C@@H](O)CO
inactive: [1] | [2] | [3] | [5] | [6] | [9]

CCCCCCCOC(=O)c1ccccc1C(=O)OCCCCCCC
inactive: [1] | [10]
